From PubChem BioAssay (NCI) come the findings set out here.

Test systems include DU-145 prostate; MALME-3M melanoma; MDA-MB-231 breast; RXF 393 renal; SF-268 CNS; SF-295 CNS; SF-539 CNS; UACC-257 melanoma; M14 melanoma.
What all share (assay): NCI-60 one-dose screen, 48 h (100 = growth as untreated, 0 = no growth, -100 = all killed)
Conditions in all cases: 10 µM unless noted

About 83,000 compounds went through this panel and 20% of them were active in at least one assay; those are over-represented in the sample as a whole.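 Growth was measured after 48 h exposure to one concentration of compound in 96-well plates. Values under 10 count as active.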 Unmarked numbers belong to inactive results. The source made the active and inactive calls.

For `NC(=NCCCOc1ccc(Cl)cc1)Nc1ccc(Cl)cc1`, the growth in the test with DU-145 prostate is 16.9%; in the test with MALME-3M melanoma, -20.8% (active); in the test with MDA-MB-231 breast, -6.18% (active); in the test on RXF 393 renal it was 79.3%; in the test on SF-268 CNS, 36.6%; with SF-295 CNS, 17.9%. Further, the figures for the growth with SF-539 CNS, with UACC-257 melanoma and with M14 melanoma were 31.4%, 6.24% (active) and -35.7% (active), respectively.
For the compound `CN(C)c1ccc(N=Nc2ccc(Br)cn2)c(O)c1`, the growth in the test with DU-145 prostate was 24.7%; in the test on MALME-3M melanoma, 17.8%; in the test on MDA-MB-231 breast, 34.1%; in the test with RXF 393 renal, 55.5%; in the test on SF-268 CNS, 16.8%; with SF-295 CNS, 17.4%. For the same compound, the growth is -10.2% (active) in the test on SF-539 CNS, -11.5% (active) with UACC-257 melanoma and -1.74% (active) in the test with M14 melanoma.
For `CC(=O)c1cc(C(=O)c2ccc3c(c2)Sc2ccccc2N3)n2ccccc12`, the growth with DU-145 prostate was 1.94% (active); with MALME-3M melanoma it was 53.1%; with MDA-MB-231 breast, 17.9%; in the test on RXF 393 renal, 7.01% (active); in the test on SF-268 CNS it was 29.7%; with SF-295 CNS, 8.93% (active). The growth is -38.3% (active) in the test on SF-539 CNS, 51.4% in the test on UACC-257 melanoma and 20.1% in the test with M14 melanoma.
Regarding `Clc1ccc2c(NCCCCNc3nc(N4CCOCC4)nc4ccccc34)ccnc2c1`, the growth in the test on DU-145 prostate was 38.4%; with MALME-3M melanoma it was -58.7% (active); with MDA-MB-231 breast, -58.3% (active); in the test with RXF 393 renal, 86.3%; in the test with SF-268 CNS, 43%; in the test with SF-295 CNS it was -5.21% (active). Besides, the figures for the growth in the test with SF-539 CNS, in the test with UACC-257 melanoma and in the test on M14 melanoma were -84.5% (active), 84.9% and -66.2% (active), respectively.
Take `CCN1CCN(c2nc(NCCNc3ccnc4cc(Cl)ccc34)c3ccccc3n2)CC1`: the growth in the test on DU-145 prostate is 33.9%; with MALME-3M melanoma, -78% (active); in the test on MDA-MB-231 breast, -73% (active); with RXF 393 renal it was -39% (active); with SF-268 CNS, 27.2%; in the test with SF-295 CNS it was -41.9% (active). For the same compound, the growth in the test with SF-539 CNS was -71.2% (active); with UACC-257 melanoma, 57.9%; in the test on M14 melanoma it was -76.6% (active).
Consider `COc1cc(-c2nc(C(=O)NCC(=O)NO)nn2-c2ccc(Cl)cc2)cc(OC)c1OC`, for which the growth with DU-145 prostate was 107%; with MALME-3M melanoma, 129%; with MDA-MB-231 breast, 101%; in the test on RXF 393 renal it was 107%; with SF-268 CNS, 104%; with SF-295 CNS, 107%. The growth in the test on SF-539 CNS was 96.7%; in the test on UACC-257 melanoma, 86.8%; in the test on M14 melanoma, 101%.
As for `O=c1oc2c(C(F)(F)F)cccc2cc1-c1csc(Nc2ccc(OCCF)cc2)n1`, the growth in the test with DU-145 prostate was 2.54% (active); in the test on MALME-3M melanoma it was 66.2%; in the test with MDA-MB-231 breast it was 9.58% (active); in the test on RXF 393 renal, 22.5%; with SF-268 CNS, 23.3%; with SF-295 CNS, 4.4% (active). The growth with SF-539 CNS was -28.6% (active); in the test on UACC-257 melanoma, 55.2%; with M14 melanoma, 4.98% (active).
As to `CCN1CCN(c2nc(NCCCNc3ccnc4cc(Cl)ccc34)c3ccccc3n2)CC1`, the growth in the test with DU-145 prostate was 39.5%; in the test on MALME-3M melanoma it was -73.5% (active); in the test with MDA-MB-231 breast, -10.8% (active); in the test with RXF 393 renal, 5.38% (active); in the test with SF-268 CNS, 55.1%; in the test with SF-295 CNS, 22.7%. Moreover, the growth in the test with SF-539 CNS is -74.4% (active); in the test on UACC-257 melanoma it was -82.8% (active); with M14 melanoma, -87% (active).
Regarding `CC(=O)O[C@H]1C(=O)[C@@]2(C)[C@H]([C@H](OC(=O)c3ccccc3)[C@]3(O)C[C@H](OC(=O)[C@H](OC(=O)CCC(=O)OC4CCC(S/N=C(N)/N=C(\N)N(C)C)CC4)[C@@H](NC(=O)c4ccccc4)c4ccccc4)C(C)=C1C3(C)C)[C@]1(OC(C)=O)CO[C@@H]1C[C@@H]2O` (some centres not stated), the growth was 0.0949% (active) in the test with DU-145 prostate; 66.8% with MALME-3M melanoma; 22.8% in the test on MDA-MB-231 breast; 10.6% with RXF 393 renal; 38.1% in the test on SF-268 CNS; -10.5% (active) in the test on SF-295 CNS. For the same compound, the growth was -19.7% (active) with SF-539 CNS, 58% in the test with UACC-257 melanoma and 30.1% in the test on M14 melanoma.
With `FC(F)(F)Oc1ccc2nc3nc4ccc[nH]c4cc3c2c1`, the growth is 87.7% with DU-145 prostate; 93% with MALME-3M melanoma; 74.2% in the test on MDA-MB-231 breast; 76.7% with RXF 393 renal; 82.3% in the test with SF-268 CNS; 98.2% in the test on SF-295 CNS. Further, the growth in the test with SF-539 CNS is 84.8%; in the test with UACC-257 melanoma, 103%; in the test with M14 melanoma, 96.2%.
On to `CC(O)CN(CC(C)O)c1ccc2c(c1)Cc1cc([N+](=O)[O-])ccc1-2` (configuration not stated), for which the growth in the test with DU-145 prostate is 101%; with MALME-3M melanoma, 83.7%; in the test with MDA-MB-231 breast, 99.6%; with RXF 393 renal, 105%; in the test with SF-268 CNS, 85.2%; in the test with SF-295 CNS, 90.3%. The growth is 92.4% in the test with SF-539 CNS, 125% in the test with UACC-257 melanoma and 106% in the test on M14 melanoma.
`O=C1/C(=C/c2ccc(OCCCOc3ccc(Cl)cc3)cc2)N=C2SCCCN12`: the growth with DU-145 prostate was 94.5%; in the test on MALME-3M melanoma, 122%; with MDA-MB-231 breast, 77.3%; in the test on RXF 393 renal, 110%; in the test on SF-268 CNS it was 100%; in the test with SF-295 CNS, 66.7%. Besides, the results for the growth in the test on SF-539 CNS, in the test on UACC-257 melanoma and in the test on M14 melanoma were 97%, 102% and 95.9%, respectively.
Take `COc1ccc2c(c1)CC/C(=C\c1cncc(Br)c1)C2=O`: the growth in the test on DU-145 prostate was 102%; with MALME-3M melanoma, 106%; in the test on MDA-MB-231 breast, 94.5%; in the test with RXF 393 renal, 98.4%; in the test on SF-268 CNS, 97.1%; in the test on SF-295 CNS, 94.5%. Also, the growth in the test with SF-539 CNS is 93.2%; in the test with UACC-257 melanoma, 112%; in the test on M14 melanoma it was 92.9%.
As to `CCOC(=O)c1c(C(=O)OCC)c2cc(-c3ccn4c(C(=O)c5ccccc5)c(C(=O)OCC)c(C(=O)OCC)c4c3)ccn2c1C(=O)c1ccccc1`, the growth in the test on DU-145 prostate is 100%; in the test on MALME-3M melanoma, 87.3%; in the test with MDA-MB-231 breast, 82.8%; in the test with RXF 393 renal it was 96.7%; with SF-268 CNS, 85%; in the test on SF-295 CNS, 106%. The figures for the growth in the test with SF-539 CNS, in the test with UACC-257 melanoma and in the test with M14 melanoma were 89.9%, 95.1% and 101%, respectively.
In the case of `O=C1c2c(O)cc(O)cc2-c2c(-c3ccc(O)cc3)oc3cc(O)cc1c23`, the growth is 40.9% with DU-145 prostate; 54.7% in the test with MALME-3M melanoma; 66.8% with MDA-MB-231 breast; 62.1% in the test with RXF 393 renal; 50.7% in the test on SF-268 CNS; 29.1% in the test with SF-295 CNS. Further, the growth in the test on SF-539 CNS was 25.2%; with UACC-257 melanoma it was 67.5%; with M14 melanoma, 46.1%.
For `COc1cccc2c1C(=O)c1c(O)c3c(c(O)c1C2=O)C[C@](O)(C(=O)CO)C[C@H]3O[C@@H]1C[C@@H](NC(=O)CCCN(C)C2(c3ccc(F)cc3)CC3CCC2C3)[C@H](O)[C@@H](C)O1` (some centres not stated), the growth is -48.4% (active) with DU-145 prostate; -83.2% (active) in the test with MALME-3M melanoma; -76.4% (active) in the test with MDA-MB-231 breast; -95.8% (active) in the test on RXF 393 renal; -82.4% (active) with SF-268 CNS; -92.9% (active) in the test with SF-295 CNS. Also, the growth is -81.6% (active) in the test on SF-539 CNS, -26.9% (active) in the test on UACC-257 melanoma and -86.8% (active) in the test with M14 melanoma.
Turning to `CCOc1ccc(-n2nc(C(=O)Nc3ccccc3)nc2-c2cc(OC)c(OC)c(OC)c2)cc1`, the growth in the test with DU-145 prostate is 89.6%; with MALME-3M melanoma, 54.5%; in the test with MDA-MB-231 breast, 43.9%; with RXF 393 renal it was 69.2%; in the test on SF-268 CNS, 76.5%; with SF-295 CNS, 34%. Besides, the growth in the test with SF-539 CNS is 62%; in the test on UACC-257 melanoma it was 66.4%; in the test on M14 melanoma, 38%.
Consider `COc1cccc(-c2nc(SCC(=O)Nc3ccc(C(=O)/C=C/c4ccc(OC)c(OC)c4)cc3)[nH]c(=O)c2C#N)c1`, for which the growth in the test with DU-145 prostate is 89.4%; in the test on MALME-3M melanoma, 97.4%; in the test on MDA-MB-231 breast it was 67.6%; in the test with RXF 393 renal, 85.2%; with SF-268 CNS, 82.9%; in the test on SF-295 CNS it was 94.5%. In addition, the values for the growth in the test with SF-539 CNS, in the test on UACC-257 melanoma and with M14 melanoma were 86.2%, 97.4% and 100%, respectively.
